# A selection: hits, their analogues and other compounds. The true share with any hit is near 2.8%.
# CF NFkB inh = inhibitors of cystic fibrosis induced NF-kB. AID 588850. KKLEB NF-kB-GFP reporter, PAF-induced, GFP fluorescence overnight. 360,000 compounds, 0.86% hits. inhibition, % at 5 µM;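 active means at least 50% inhibition at 5 µM, scaled per plate between neutral and stimulator controls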;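 further: PAF is a Pseudomonas aeruginosa culture filtrate used as stimulus; plate controls were PAF-stimulated DMSO wells for no effect and unstimulated DMSO wells for full effect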
# TRPM1 prom inh = reduces MITF-dependent TRPM1 promoter luciferase signal; inhibition, % at 12.5 µM; SK-MEL-5 TRPM1 promoter luciferase, 24 h; 330,000 compounds, 0.83% hits;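 active means mean inhibition across replicates of 60% or more, whatever share of single replicates reaches that level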
# Shn3 inh set2 = reduces Shn3 3'UTR luciferase signal in osteoblasts; Clone20 osteoblast Shn3 3'UTR firefly luciferase, 24 h; inhibition, % at 12.5 µM; 360,000 compounds, 0.52% hits;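 active means mean inhibition of at least 75% with every replicate also reaching 75%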;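 further: 0% = median of neutral control wells and 100% = pilot-screen positive control compound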
# HIF-2a block = inhibitors of HIF-2a; 786-0 RCC cells HIF-2a reporter, luciferase luminescence, overnight; inhibition, % at 18.8 µM; 360,000 compounds, 0.72% hits; AID 624352;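 active means inhibition of the luminescence signal of 40% or more relative to plate controls, in a single-dose primary screen at 18.75 µM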
# Peg3 promoter = reduces Peg3 promoter-driven luciferase expression in HeLa | 360,000 compounds, 1.7% hits | inhibition, % at 20 µM | HeLa PEG-Prom luciferase reporter, luminescence, overnight;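 active means inhibition of at least 50% at 20 µM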
# KKLEB cytotox = CF airway cell cytotoxicity counter-screen; KKLEB CF airway cells viability, ATPlite luminescence, overnight; stronger effect = lower value; cells stimulated with P. aeruginosa culture filtrate; activity change (cytotoxicity), % at 5 µM; 360,000 compounds, 0.36% hits;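 active means corrected activity change at or below -50% at 5 µM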
# * marks the source's active call; other numbers are inactive results; nt = no result given.
SMILES,CF NFkB inh,TRPM1 prom inh,Shn3 inh set2,HIF-2a block,Peg3 promoter,KKLEB cytotox
CCOc1ccc(N2CC(C(=O)Nc3nnc(CC)s3)CC2=O)cc1 (stereo not given),-7,-2,-8,10,-3,7
CC(C)NC(=O)c1cc(-c2ccc(F)cc2OC(C)C)n[nH]1,-16,nt,-9,-2,-5,13
O=C1C2C3C=CC(C4CC34)C2C(=O)N1/N=C/c1ccc([N+](=O)[O-])o1 (stereo not given),4,75*,-1,-6,23,-2
COc1ccc(C(CCN2CCCCC2)c2c(OC)cc(OC)c3c(-c4ccccc4)cc(=O)oc23)cc1 (stereo not given),19,6,12,12,96*,-10
COc1cc(NC(=O)COc2ccc(-n3cnnn3)cc2)c(OC)cc1Cl,37,11,7,14,59*,-49
N#C/C(=C\C=C\c1ccccc1)C(=O)NCc1ccco1,-18,2,-1,-2,53*,-2
Cc1c(C(=O)N2CCN(c3ccccn3)CC2)sc2ncnc(N3CCN(c4ccccc4)CC3)c12,1,4,-3,13,22,-4
COc1ccc(Cn2cc3c(-c4ccc(F)cc4)nnc-3c3cc(OC)c(OC)cc32)cc1,-70,83*,-4,-13,101*,-43
CCc1nc2ccccc2c(C(=O)OCC(=O)Nc2ccc(S(=O)(=O)N3CCOCC3)cc2)c1C,4,3,14,12,21,3
O=C(OCCN1C(=O)c2cccc3c(N4CCOCC4)ccc(c23)C1=O)c1ccc(Cl)cc1Cl,26,23,22,11,24,-23
NC(=O)c1ccc[n+](CC(=O)c2ccc(F)cc2)c1,5,-22,6,15,5,7
O=C(O)COc1ccc2occ(C(=O)c3ccccc3)c2c1,6,-16,-6,7,7,0
O=C(CCl)Nc1cn(-c2ccccc2)nc1-c1ccc(F)cc1,35,46,96*,4,49,-45
COCCn1c(SCC(=O)N2CCOCC2)nnc1-c1ccncc1,14,-12,-6,6,-4,-26
Cc1cccnc1NC(=O)c1ccc(Cl)c(S(=O)(=O)N2CCCCC2)c1,16,2,-6,0,7,2
CC(C)c1ccc(NC(=O)CCNC(=O)N2CC(=O)Nc3ccccc32)cc1,-12,13,-2,7,8,6
COc1cc2cnc(-c3ccccc3)c(-c3ccc(C(F)(F)F)cc3)c2cc1OC,19,-13,15,-58,64*,1
COCCCN(C(=O)c1ccco1)c1nc(-c2ccc(OC)cc2)cs1,7,-6,17,-126,-25,-4
Cc1ccc(C(C)C)cc1NC(=O)Nc1ccc([N+](=O)[O-])cc1,45,34,87*,-31,47,-47
Clc1ccccc1/C=N/NC1=Nc2cccc3cccc1c23,-21,-32,-88,-203,-192,-14
CC1CCN(CCCn2c(=S)[nH]c3ccc(N4CCOCC4)cc3c2=O)CC1,8,8,-8,13,4,-67*
CC1(C)CC(NC(=O)C2CCN(S(=O)(=O)c3ccccc3C(F)(F)F)CC2)CC(C)(C)N1,7,4,-16,12,-6,-9
Cc1cc(OC(=O)c2ccccc2C(F)(F)F)c([N+](=O)[O-])c(=O)[nH]1,-26,nt,-20,14,9,-8
CCOC(=O)NC(=O)C(/C=N/c1sccc1C(=O)OC)=C(\C)O,-2,19,7,5,8,11
Nc1ncnc2c1cnn2C1CCCCC1,8,6,-9,4,16,-7
SMILES,CF NFkB inh,TRPM1 prom inh,Shn3 inh set2,HIF-2a block,Peg3 promoter,KKLEB cytotox
COc1ccc(C2c3cc(OC)c(OC)cc3CC3C(=O)OCC32)cc1OC (stereo not given),-1,1,-29,-3,-4,3
OC(c1cc(-c2ccc(Cl)cc2)nc2ccccc12)C1CCCCN1 (stereo not given),18,-7,10,-20,109*,-12
O=C1CN(C(=O)COc2ccc(Br)cc2)c2ccccc2N1,5,-4,-17,-18,-13,1
O=C(CSc1ccc([N+](=O)[O-])cn1)Nc1cc(C(F)(F)F)ccc1N1CCOCC1,19,11,16,7,-2,-11
CN(C)CC1CC/C(=C\c2ccc(O)cc2)C1=O (stereo not given),47,nt,90*,88*,98*,0
Nc1nc2c(Cl)ccc(Cl)c2s1,21,6,-2,14,22,-4
CC(C)OCCCNC1=C(Cl)C(=O)c2ccccc2C1=O,7,nt,nt,64*,-230,-24
CCc1ccc(CNCc2ccc(OCC(O)CN(C)Cc3ccccc3)cc2)nc1 (stereo not given),6,6,86*,0,10,-2
CSc1nc(N)nc(SCCS(=O)(=O)c2ccc(Cl)cc2)c1C#N,24,2,7,-4,33,-65*
O=[N+]([O-])/C=C\c1ccc(N2CCOCC2)cc1,25,74*,24,55*,14,-8
COc1ccc(C(=O)c2c[nH]c(C(=O)N=CN(C)C)c2)cc1,-7,-12,-30,-46,-25,16
COc1cccc(-c2nc(C(=O)NCC3CCCO3)cc3c2[nH]c2ccccc23)c1 (stereo not given),-44,-3,13,-10,56*,4
CCCc1nc(NCCO)c(C#N)c2c1CCCC2,6,nt,-4,8,9,6
Cc1ccc(C)c(OCC(O)CN2CCN(CCN3C(=O)c4cccc5cccc(c45)C3=O)CC2)c1 (stereo not given),-29,-7,16,-9,89*,-23
CC(C)[C@H](NS(=O)(=O)c1cccc(C(F)(F)F)c1)C(=O)OCC(=O)NC(=O)NCc1ccco1,21,7,19,17,18,-7
CCN1/C(=C/c2sc(-c3ccccc3C)c[n+]2C)Sc2ccccc21,34,86*,90*,-76,38,-36
COc1ccc(CN2C[C@]3(CO)O[C@@H](CO)C[C@@H]3S2(=O)=O)cc1,3,-3,-12,6,-9,12
Cc1ccc(NC(=O)/C(=C/c2cccc([N+](=O)[O-])c2)NC(=O)C2CCCCC2)c(C)c1,-10,4,43,12,59*,-2

# Compound activity (PubChem)
